The values below come from the supplement of paper PMC12669032.

One assay concerns Coprococcus comes. Briefly: growth AUC relative to DMSO control (median of replicates) (fraction); higher = more growth (less inhibition), active = hit call of the paper. The conditions noted are these: 20 µM; 24 h. The gist of the method:
(§1)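 Starting at OD600 0.05, gut bacterial monocultures in mGAM were grown anaerobically at 37 °C with 20 µM compound (1% DMSO) under pierced gas-permeable seals. OD600 was read every hour for 24 h, and the lowest OD of each curve was set to 0. Area under the growth curve was normalised to the plate median of solvent-only wells, or to row and column medians on the industrial chemical plate, and the median of three biological replicates grown on separate days is given.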
Turning to `CCOP(=O)(NC(C)C)Oc1ccc(SC)c(C)c1` (stereo unspecified), the “growth AUC” value was 0.974 (inactive).

With `[CH3][Hg][Cl]`, the “growth AUC” value is 0.816 (inactive).

As to `ClC1=C(Cl)C2(Cl)C3COCC3C1(Cl)C2(Cl)Cl` (stereo unspecified), the “growth AUC” value was 0.912 (inactive).

`c1cc2c3c(cccc3c1)CC2`: the “growth AUC” value was 1 (inactive).

As for `CO/N=C(/C(=O)OC)c1ccccc1COc1ccccc1C`, the “growth AUC” value is 0.996 (inactive).

In the case of `O=C(Nc1ccc(F)cc1F)c1cccnc1Oc1cccc(C(F)(F)F)c1`, the “growth AUC” value is 0.999 (inactive).

As for `ClC1=C(Cl)[C@]2(Cl)[C@@H]3[C@@H]4C[C@@H]([C@H]5O[C@@H]45)[C@@H]3[C@@]1(Cl)C2(Cl)Cl`, the “growth AUC” value is 0.95 (inactive).

For the compound `CC1(C)CCC(Cc2ccc(Cl)cc2)C1(O)Cn1cncn1` (stereo unspecified), the “growth AUC” value was 0.982 (inactive).

As for `CC(C)(C)C(O)C(Cc1ccc(Cl)cc1Cl)n1cncn1` (mixture of isomers), the “growth AUC” value was 0.982 (inactive).

As to `CC1(C)C(C=C(Cl)Cl)C1C(=O)OCc1cccc(Oc2ccccc2)c1` (mixture of isomers), the “growth AUC” value was 0.964 (inactive).

For `O=[N+]([O-])C(Br)(CO)CO`, the “growth AUC” value is 0.925 (inactive).

Regarding `COc1cc(OC)nc(NC(=O)NS(=O)(=O)c2ncccc2C(=O)N(C)C)n1`, the “growth AUC” value is 0.966 (inactive).

`COC(=O)c1ccccc1S(=O)(=O)NC(=O)Nc1nc(C)cc(C)n1`: the “growth AUC” value is 1 (inactive).

On to `CCS(=O)(=O)c1nc2ccccn2c1S(=O)(=O)NC(=O)Nc1nc(OC)cc(OC)n1`, for which the “growth AUC” value is 1.04 (inactive).

In the case of `COc1cc(OC)nc(NC(=O)NS(=O)(=O)c2cc(NC=O)ccc2C(=O)N(C)C)n1`, the “growth AUC” value is 0.993 (inactive).

On to `O=C(Nc1ccccc1)Nc1cnns1`, for which the “growth AUC” value is 0.971 (inactive).

Consider `CCSCCSP(=S)(OC)OC`, for which the “growth AUC” value was 1.1 (inactive).

For `Clc1cc(Cl)c(Cl)cc1Cl`, the “growth AUC” value is 0.971 (inactive).

Consider `COP(=S)(OC)Oc1cc(Cl)c(Br)cc1Cl`, for which the “growth AUC” value is 0.982 (inactive).

As to `CC(C)C1(C)N=C(c2ncccc2C(=O)O)NC1=O` (stereo unspecified), the “growth AUC” value was 1.02 (inactive).

With `O=c1oc2ccccc2c(O)c1C1CCCc2ccccc21` (stereo unspecified), the “growth AUC” value was 0.966 (inactive).

A further assay has as its system Escherichia coli ED1a. The description is as above. Conditions: 20 µM; 24 h;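 active = AUC reduced over 20% with Padj below 0.05 in at least 2 of 3 replicates; inactive = otherwise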. The gist of the method: as §1
In the case of `COP(=S)(OC)Oc1ccc(S(N)(=O)=O)cc1`, the “growth AUC” value is 0.976 (inactive).

As for `CCCCOC(=O)[C@@H](C)Oc1ccc(Oc2ccc(C#N)cc2F)cc1`, the “growth AUC” value was 1 (inactive).

With `CCC(C)(C)c1ccc(O)cc1`, the “growth AUC” value is 0.978 (inactive).

In the case of `CCCCCCCCCc1ccc(O)cc1`, the “growth AUC” value is 0.998 (inactive).

Take `CC(C)OC(=O)Nc1ccccc1`: the “growth AUC” value is 0.994 (inactive).

Take `CCCCc1c(C)nc(NCC)nc1OS(=O)(=O)N(C)C`: the “growth AUC” value is 0.987 (inactive).

Regarding `CCOP(=S)(OCC)Oc1cc(-c2ccccc2)on1`, the “growth AUC” value was 0.993 (inactive).

Regarding `C=CC(N)=O`, the “growth AUC” value was 0.972 (inactive).

Consider `CC(C)C(C(=O)OC(C#N)c1cccc(Oc2ccccc2)c1)c1ccc(OC(F)F)cc1` (stereo unspecified), for which the “growth AUC” value is 0.998 (inactive).

Consider `Oc1ccccc1-c1ccccc1`, for which the “growth AUC” value was 1.02 (inactive).

Take `FC(F)C(F)(F)OCC(Cn1cncn1)c1ccc(Cl)cc1Cl` (stereo unspecified): the “growth AUC” value is 0.972 (inactive).

As to `Nc1ccc(Cc2ccc(N)c(Cl)c2)cc1Cl`, the “growth AUC” value is 1.01 (inactive).

For the compound `Nc1cccc(Cl)c1Cl`, the “growth AUC” value is 1.04 (inactive).

Consider `COC(=O)NS(=O)(=O)c1ccc(N)cc1`, for which the “growth AUC” value is 0.972 (inactive).

Turning to `CC(C)=CC1C(C(=O)OCc2cccc(Oc3ccccc3)c2)C1(C)C` (mixture of isomers), the “growth AUC” value is 0.975 (inactive).

For `COP(=S)(OC)SCC(=O)N(c1ccc(Cl)cc1)C(C)C`, the “growth AUC” value is 0.988 (inactive).

Consider `CC(=O)O.CC(=O)O.CC(=O)O.NC(N)=NCCCCCCCCNCCCCCCCCN=C(N)N`, for which the “growth AUC” value was 0.966 (inactive).

Regarding `N#Cc1c(Cl)c(Cl)c(Cl)c(C#N)c1Cl`, the “growth AUC” value was 0.967 (inactive).

Consider `CCOP(=O)(NC(C)C)Oc1ccc(SC)c(C)c1` (stereo unspecified), for which the “growth AUC” value was 0.985 (inactive).

In the case of `[CH3][Hg][Cl]`, the “growth AUC” value is 1.04 (inactive).

For the compound `ClC1=C(Cl)C2(Cl)C3COCC3C1(Cl)C2(Cl)Cl` (stereo unspecified), the “growth AUC” value is 1 (inactive).

For `c1cc2c3c(cccc3c1)CC2`, the “growth AUC” value is 1.01 (inactive).

Turning to `CO/N=C(/C(=O)OC)c1ccccc1COc1ccccc1C`, the “growth AUC” value is 0.955 (inactive).

Turning to `O=C(Nc1ccc(F)cc1F)c1cccnc1Oc1cccc(C(F)(F)F)c1`, the “growth AUC” value is 0.968 (inactive).

In the case of `ClC1=C(Cl)[C@]2(Cl)[C@@H]3[C@@H]4C[C@@H]([C@H]5O[C@@H]45)[C@@H]3[C@@]1(Cl)C2(Cl)Cl`, the “growth AUC” value is 0.977 (inactive).
